# Compound activity deposited in PubChem by National Center for Advancing Translational Sciences (NCATS).
# TDP1 cell CPT: DT40-hTDP1 cell growth loss with CPT; chicken DT40 Tdp1-/-;hTDP1 cells + 20 nM CPT, ATP luminescence, 48 h; actives 12% (n = 420,000); Potency, µM (doses to about 46.2 µM), most hits filed as inhibitors; AID 686979; also: nearly all actives have a fitted effect of over 55% in size
#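 Chicken DT40 Tdp1-/- cells stably complemented with human TDP1 were seeded at 400 cells/well in medium containing 20 nM camptothecin, exposed to pin-transferred compounds, and grown at 37 °C for at least 48 hr. Viability was read as ATP luminescence.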
# TDP1 inh: inhibitors of human tyrosyl-DNA phosphodiesterase TDP1. recombinant TDP1, AlphaScreen DNA substrate cleavage. Potency, µM (titrated, usually from 130 µM), hits mostly inhibitors. Q9NUW8. actives 0.28% (n = 350,000); also: nearly all actives have a fitted effect of over 40% in size
#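 Enzyme-compound mixtures sat 15 min at room temperature, followed by a 5 min reaction with 15 nM final substrate and 10 min with AlphaScreen beads. Recombinant human Tdp1 was used at 1 nM final.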
# RORg inh: blocks mouse ROR gamma transcriptional activity. Drosophila S2 Gal4-RORgamma UAS-luciferase reporter, 20 h. P51450. Potency, µM (highest dose often 53.6 µM), most hits filed as inhibitors. actives 5.4% (n = 310,000); also: nearly all actives have a fitted effect of over 60% in size
# Target sequence (P51450 whole entry, looked up, the tested form may be a part): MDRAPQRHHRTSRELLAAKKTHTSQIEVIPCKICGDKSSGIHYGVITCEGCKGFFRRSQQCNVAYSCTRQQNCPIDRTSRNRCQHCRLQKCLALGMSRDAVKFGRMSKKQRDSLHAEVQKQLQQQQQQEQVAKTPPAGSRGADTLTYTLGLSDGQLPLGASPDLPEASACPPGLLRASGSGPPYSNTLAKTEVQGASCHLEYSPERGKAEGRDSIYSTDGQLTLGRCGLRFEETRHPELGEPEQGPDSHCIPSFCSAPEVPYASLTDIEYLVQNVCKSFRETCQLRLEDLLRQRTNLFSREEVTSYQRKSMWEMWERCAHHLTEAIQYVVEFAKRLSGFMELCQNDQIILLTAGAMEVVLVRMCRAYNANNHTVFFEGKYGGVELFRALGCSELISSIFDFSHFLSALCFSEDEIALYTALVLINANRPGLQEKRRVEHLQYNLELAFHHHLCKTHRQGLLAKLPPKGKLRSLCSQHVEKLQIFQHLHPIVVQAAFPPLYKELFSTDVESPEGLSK
#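 Drosophila S2 cells stably expressing Gal4-DBD/mouse RORγ fusion under metallothionein promoter plus UAS-luciferase; compound 1 h, then 700 uM CuSO4 induction for 20 h at ambient temperature; inhibition read as reduced luminescence.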
# Gal4-VP16 FLuc: inhibits Gal4-VP16 luciferase reporter, ROR gamma counter-screen; Drosophila S2 Gal4-VP16 UAS-luciferase, luminescence, 20 h; Potency, µM (highest dose often 53.6 µM), most hits filed as inhibitors; actives 3.5% (n = 310,000); AID 2546;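 also: Gal4-VP16 expression switched on by copper sulfate through the metallothionein promoter; nearly all actives have a fitted effect of over 50% in size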
# DT40 TDP1 no CPT: qHTS for Inhibitors of human tyrosyl-DNA phosphodiesterase 1 (TDP1): qHTS in cells in absence of CPT. DT40 Tdp1-/- hTDP1 cells, no CPT, ATP luminescence, 48 h. Potency, µM (top dose mostly 46.2 µM), usual class: inhibitors. actives 15% (n = 420,000); also: nearly all actives have a fitted effect of over 55% in size
#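 No-CPT arm: Tdp1-/-;hTDP1 DT40 cells (400/well) plus compounds, incubated ≥48 hr at 37 °C. Readout CellTiter-Glo luminescence.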
# Hits are given with their value; n = inactive; u = inconclusive; x = no result given; ! = a repeat was not active; [ ] = dose if it differs, or a comment. Sampled rows, rich in hits. Any-hit rate of the full collection: about 19%. Calls follow the shape of the dose curve; as a rule, active = well fitted curve in the direction sought with a large enough effect; inconclusive = small, poorly fitted or top-dose-only effect, or another doubt; inactive = no such curve, though single readings can be large; an effect the other way counts as inactive or inconclusive.
SMILES,TDP1 cell CPT,TDP1 inh,RORg inh,Gal4-VP16 FLuc,DT40 TDP1 no CPT
Cc1ccc(/C=N/NC(=O)CSc2nnc(-c3ccc(Cl)cc3)n2-c2ccc(Cl)cc2)o1,23µM,n,n,u,u
Nc1ccccc1SCc1ccccc1Cl,n,n,n,n,n
COc1cc(OC)cc(-c2nc3ccccc3c(=O)n2OC(=O)c2ccccc2C)c1,u,n,13µM,u,n
N#CCCn1ccc(NC(=O)c2ccc(Cl)cc2)n1,n,n,n,u,n
CCCCCCCCCCCC(=O)OCC(O)C1OCC(O)C1O (centres undefined),x,x,n,n,x
COc1cc(OC)cc(C(=O)Nc2ccc(-c3nc4cc(C(C)C)ccc4o3)cc2)c1,20.6µM,n[2.28 µM],x,x,20.6µM
Cc1ccc(CC2(OCCN(C)C)CCC(C(C)(C)C)CC2)cc1 (centres undefined),18µM,x,x,x,15µM
CCOc1ccc(-c2noc(CSc3nnc(-c4ccccc4)n3-c3ccccc3)n2)cc1,21µM,n,x,x,12µM
O=c1[nH]c(C2CCN(S(=O)(=O)c3ccccc3C(F)(F)F)CC2)nc2c1nnn2Cc1ccccc1,u,x,u,n,u
CCO[C@@H]1OC(C(=O)NCc2ccccc2)=C[C@H](c2cn(C(C)=O)c3ccccc23)[C@H]1CCCO,u,n,n,n,18.4µM
O=C(NCc1cccs1)C1CCCN(C(=O)Nc2ccccc2)C1 (centres undefined),n,n,n,n,n
CC(=O)N1CCN(C(=O)c2cc(S(=O)(=O)NCc3ccccc3)ccc2C)CC1,n,n,n,n,n
CCOc1ccccc1NC(=S)N(CCCN1CCOCC1)Cc1cn(C)c2ccccc12,16.4µM,n,11.2µM,u,u
CC(=O)c1ccc(OCc2ccc(Oc3c(Cl)cccc3[N+](=O)[O-])cc2)cc1,u,n,u,20µM,u
O=C(c1ccco1)N1CCC2(CCCN(c3ncccn3)C2)CC1,n,x,n,n,n
Cc1cccc(NC(=S)NNC(=O)c2ccco2)c1,n,n,n,n,n
COc1ccc(-c2nc(N)n(C(=O)c3cccs3)n2)cc1,n,n,n,n[10 µM],n
COc1cc(/C=N/NC(=O)COc2ccc([N+](=O)[O-])cc2)ccc1OCC(=O)N1CCOCC1,n,x,n,n,16.4µM
CCc1noc(C)c1C(=O)NCCc1ccc(Cl)cc1,n,x,x,x,u
COc1cccc(CNC(=O)CCn2ccc3cc(S(=O)(=O)N4CCC(C)CC4)ccc32)c1,u,n,n,n,n
O=C1N/C(=N/N=C/c2ccccc2)SC1(c1ccccc1)c1ccccc1,u,n,n,n,u
CCOc1ncccc1C(=O)OCC(=O)c1ccc(Br)s1,u,n,x,x,4.61µM
Cc1cccc(C)c1NC(=O)C(c1ccccc1F)n1c(=O)c(-c2ccco2)nc2ccccc21 (centres undefined),u,x,x,x,20.6µM
N#CCOc1nc(N2CCCCC2)nc(N2CCCCC2)n1,u,n,n,n,n
Fc1cccc(NC(=S)NCCc2ccccc2)c1,u,n,3.2µM,u,21µM
SMILES,TDP1 cell CPT,TDP1 inh,RORg inh,Gal4-VP16 FLuc,DT40 TDP1 no CPT
c1ccc(Nc2nc3ccccc3[nH]2)nc1,u,n,2µM,u,u
C/C(CS(=O)(=O)c1ccc(Cl)c(Cl)c1)=N/NC(N)=S,18µM,n,n,n,5.8µM
O=C1NC2(C=Cc3c(ccc4ccccc34)O2)Oc2ccccc21 (centres undefined),23.1µM,n,n,n,23.1µM
CC1(C)CCC(c2ccc(Cl)cc2)=C(CN2CCN(c3ccc(C(=O)NS(=O)(=O)c4ccc(N[C@H](CCN5CCOCC5)CSc5ccccc5)c(S(=O)(=O)C(F)(F)F)c4)cc3)CC2)C1,0.447µM,x,x,x,0.316µM
COC(=O)Oc1ccc(/C=C/C(=O)OC(C)C)cc1OC(=O)OC,u,n,n,n,9.2µM
Cc1ccc(OCC(=O)Nn2cnnc2)c(Br)c1,n,n,u,n,n
O=C(Cn1c(=S)[nH]c2ccccc21)c1ccccc1,u,n,10µM,u,n
CC(C)OCCCNC(=O)c1ccc(Cn2c(=O)c3cccn3c3cccnc32)cc1,n,n,x,x,n
Cc1sc(NC(=S)NC(=O)c2ccco2)c(C#N)c1C,n,n,u,n,n
O=C(NCc1cccs1)c1cc(-c2ccccc2)nn1CC1CC(c2cccnc2)=NO1 (centres undefined),n,x,x,x,u
